From PubChem BioAssay (NCATS)
Results filed as inconclusive are left out. A call without a number means that no potency is given here. The source made the active and inactive calls. Unless noted, the call rests on the fitted dose curve.

tested on: not listed separately; experiment: qHTS for Inhibitors of the Functional Ribonucleoprotein Complex (vRNP) of Lymphocytic Choriomeningitis Arenaviruses (LCMV): Viability assay - alamar blue signal for LCMV Primary Screen (AID 1347085; calls by dose curve; tested in HEK293 reporter line; further: nearly all actives have a fitted effect of over 80% in size); details: alamar blue viability counter-screen, LCMV vRNP screen cells; series mostly up to 57.5 µM
Potency means the concentration at half of the fitted maximal effect.

Q: For `O=c1[nH]c(=O)n([C@H]2CCCO2)cc1F`, which Potency is on record?
A: The Potency was “inactive”.

Q: For `O=C(O)c1c(O)c(-c2ccccc2)nc2ccccc12`, which Potency is on record?
A: Its Potency is “inactive”.

Q: Which Potency does the source give for `O=C(O)c1ccc(S(=O)(=O)N(Cl)Cl)cc1` here?
A: The Potency was “inactive”.

Q: For `CC(=O)N[C@@H](CCC(=O)O)C(=O)O`, which Potency is on record?
A: The Potency was “inactive”.

Q: Which Potency does the source give for `CN[C@@H]1[C@@H](O)[C@@H](O[C@@H]2[C@H](O)[C@H](O[C@H]3OC(CN)=CC[C@H]3N)[C@@H](N)C[C@H]2N)OCC1(C)O` (stereo partly drawn) here?
A: The Potency was “inactive”.

Q: Which Potency does the source give for `Cc1ccccc1OCC(O)CO` (stereo not drawn) here?
A: Its Potency is “inactive”.

Q: With `CC=CC1=C(C(=O)O)N2C(=O)[C@H](NC(=O)[C@H](N)c3ccc(O)cc3)[C@@H]2SC1` as the compound, how does the Potency read?
A: Its Potency is “inactive”.

Q: With `C[C@@H]1O[C@@H](O[C@H]2CC[C@@]3(C)[C@H](CC[C@@H]4[C@H]3C[C@@H](O)[C@]3(C)[C@@H](C5=CC(=O)OC5)CC[C@]43O)C2)C[C@H](O)[C@@H]1O[C@H]1C[C@H](O)[C@H](O[C@H]2C[C@H](O)[C@@H](O)[C@@H](C)O2)[C@H](C)O1` (stereo in doubt) as the compound, how does the Potency read?
A: Its Potency is 0.396 µM (active).

Q: Which Potency does the source give for `NC(N)=NC(=O)Cc1c(Cl)cccc1Cl` here?
A: Its Potency is “inactive”.

Q: For `Cc1cc(O)cc(C)c1Cl`, which Potency is on record?
A: The Potency was “inactive”.

Q: With `Cc1c(C(C)C)c(=O)n(-c2ccccc2)n1C` as the compound, how does the Potency read?
A: The Potency was “inactive”.

Q: For `O=C(O)CCc1nc2ccccc2[nH]1`, which Potency is on record?
A: Its Potency is “inactive”.

Q: With `CC(=O)N(CC(O)CO)c1c(I)c(C(=O)NCCO)c(I)c(C(=O)NCC(O)CO)c1I` (stereo not drawn) as the compound, how does the Potency read?
A: Its Potency is “inactive”.

Q: With `C1COC(NC(C2CC2)C2CC2)=N1` as the compound, how does the Potency read?
A: The Potency was “inactive”.

Q: Which Potency does the source give for `CCOC(=O)C1=C[C@@H](OC(CC)CC)[C@H](NC(C)=O)[C@@H](N)C1` here?
A: The Potency was “inactive”.

Q: For `CC(=O)OCC(=O)[C@H]1CC[C@H]2[C@@H]3CCC4=CC(=O)CC[C@]4(C)[C@H]3CC[C@]12C`, which Potency is on record?
A: Its Potency is “inactive”.

Q: Which Potency does the source give for `CC(=O)Nc1c(I)c(NC(C)=O)c(I)c(C(=O)O)c1I` here?
A: The Potency was “inactive”.

Q: With `NC(=O)c1ccc([N+](=O)[O-])cc1Cl` as the compound, how does the Potency read?
A: The Potency was “inactive”.

Q: Which Potency does the source give for `CC(=O)[C@@]1(O)CC[C@H]2[C@@H]3C[C@H](C)C4=CC(=O)C=C[C@]4(C)[C@@]3(F)[C@@H](O)C[C@@]21C` here?
A: The Potency was “inactive”.

Q: With `CCCCCC(C)N` (stereo not drawn) as the compound, how does the Potency read?
A: The Potency was “inactive”.

Q: For `CCOc1ccccc1OCC1CNCCO1` (stereo not drawn), which Potency is on record?
A: The Potency was “inactive”.

Q: Which Potency does the source give for `CC(C)CCOC(=O)c1ccc(N(C)C)cc1` here?
A: Its Potency is “inactive”.

Q: For `CN(C)[C@@H]1C(=O)C(C(N)=O)=C(O)[C@@]2(O)C(=O)C3=C(O)c4c(O)cccc4C[C@H]3C[C@@H]12`, which Potency is on record?
A: The Potency was “inactive”.

Q: Which Potency does the source give for `C=CCc1ccc(O)c(OC)c1` here?
A: The Potency was “inactive”.

Q: Which Potency does the source give for `NCC(=O)CCC(=O)O` here?
A: The Potency was “inactive”.

Q: With `CCCCCCCCCCOc1cc2c(=O)c(C(=O)OCC)c[nH]c2cc1OCC` as the compound, how does the activity change, negative = lower viability read?
A: The activity change, negative = lower viability was 5.24% [at 5.82 µM] (inactive).

Q: With `NS(=O)(=O)c1ccc(C(=O)O)cc1` as the compound, how does the Potency read?
A: The Potency was “inactive”.

Q: With `O=C(O)Cc1cccc2ccccc12` as the compound, how does the Potency read?
A: The Potency was “inactive”.

Q: With `O=C(O)[C@@H]1[C@H]2C[C@H]3c4[nH]c5ccccc5c4CCN3C[C@@H]2CC[C@@H]1O` as the compound, how does the Potency read?
A: Its Potency is “inactive”.

Q: With `CC[C@]12CCCN3CCc4c(n(c5ccccc45)[C@@](O)(C(=O)OC)C1)[C@@H]32` as the compound, how does the Potency read?
A: Its Potency is “inactive”.

Q: Which Potency does the source give for `CCCCCCCCCCCCCCCC(=O)O` here?
A: The Potency was “inactive”.

Q: For `O=C(O)Cc1cn(-c2ccccc2)nc1-c1ccc(Cl)cc1`, which Potency is on record?
A: The Potency was “inactive”.

Q: For `COC(=O)C1=C(C)NC(C)=C(C(=O)OCC(C)=O)C1c1ccccc1[N+](=O)[O-]` (stereo not drawn), which Potency is on record?
A: The Potency was “inactive”.

Q: Which Potency does the source give for `CO/N=C(/C(=O)N[C@@H]1C(=O)N2C(C(=O)[O-])=C(C[n+]3ccn4ncccc43)CS[C@H]12)c1nsc(N)n1` here?
A: Its Potency is “inactive”.

Q: With `O=C1CC[C@H](C(=O)N2CCCCC2)N1` as the compound, how does the Potency read?
A: The Potency was “inactive”.

Q: With `NC/C=C/C(=O)O` as the compound, how does the Potency read?
A: The Potency was “inactive”.

Q: With `O=C(O)c1cc(O)c(O)c(O)c1` as the compound, how does the Potency read?
A: Its Potency is “inactive”.

Q: For `CCOc1cc(CC(=O)N[C@@H](CC(C)C)c2ccccc2N2CCCCC2)ccc1C(=O)O`, which Potency is on record?
A: The Potency was “inactive”.

Q: For `Nc1ccc(C(=O)OCC(O)CO)cc1` (stereo not drawn), which Potency is on record?
A: Its Potency is “inactive”.

molecular target: Nucleoprotein (Lymphocytic choriomeningitis virus (strain Armstrong)) (UniProt P09992); experiment: qHTS for Inhibitors of the Functional Ribonucleoprotein Complex (vRNP) of Lymphocytic Choriomeningitis Arenaviruses (LCMV): LCMV Primary Screen - GLuc reporter signal (AID 1347086); details: LCMV minigenome vRNP cell assay, Gaussia luciferase reporter; series mostly up to 57.5 µM; further: nearly all actives have a fitted effect of over 70% in size
Sequence (P09992 whole entry, looked up): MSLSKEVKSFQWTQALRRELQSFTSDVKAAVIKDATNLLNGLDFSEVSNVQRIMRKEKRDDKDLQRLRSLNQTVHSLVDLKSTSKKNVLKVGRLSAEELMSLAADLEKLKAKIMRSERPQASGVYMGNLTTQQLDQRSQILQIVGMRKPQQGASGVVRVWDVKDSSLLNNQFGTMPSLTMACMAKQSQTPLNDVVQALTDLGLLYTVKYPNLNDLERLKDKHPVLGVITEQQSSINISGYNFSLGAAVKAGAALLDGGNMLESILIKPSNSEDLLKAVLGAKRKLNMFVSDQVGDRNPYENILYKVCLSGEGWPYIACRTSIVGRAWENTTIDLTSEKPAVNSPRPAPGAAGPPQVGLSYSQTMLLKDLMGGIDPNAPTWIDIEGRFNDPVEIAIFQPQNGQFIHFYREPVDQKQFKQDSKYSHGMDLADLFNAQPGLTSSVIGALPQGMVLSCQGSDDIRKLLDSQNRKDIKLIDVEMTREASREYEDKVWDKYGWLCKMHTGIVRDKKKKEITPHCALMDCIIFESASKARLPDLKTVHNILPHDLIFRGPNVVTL

Q: Which Potency does the source give for `O=c1[nH]c(=O)n([C@H]2CCCO2)cc1F` here?
A: Its Potency is “inactive”.

Q: For `O=C(O)c1c(O)c(-c2ccccc2)nc2ccccc12`, which Potency is on record?
A: Its Potency is “inactive”.

Q: For `O=C(O)c1ccc(S(=O)(=O)N(Cl)Cl)cc1`, which Potency is on record?
A: The Potency was “inactive”.

Q: For `CC(=O)N[C@@H](CCC(=O)O)C(=O)O`, which Potency is on record?
A: Its Potency is “inactive”.

Q: Which Potency does the source give for `CN[C@@H]1[C@@H](O)[C@@H](O[C@@H]2[C@H](O)[C@H](O[C@H]3OC(CN)=CC[C@H]3N)[C@@H](N)C[C@H]2N)OCC1(C)O` (stereo partly drawn) here?
A: The Potency was “inactive”.

Q: For `Cc1ccccc1OCC(O)CO` (stereo not drawn), which Potency is on record?
A: Its Potency is “inactive”.

Q: Which Potency does the source give for `CC=CC1=C(C(=O)O)N2C(=O)[C@H](NC(=O)[C@H](N)c3ccc(O)cc3)[C@@H]2SC1` here?
A: Its Potency is “inactive”.

Q: For `C[C@@H]1O[C@@H](O[C@H]2CC[C@@]3(C)[C@H](CC[C@@H]4[C@H]3C[C@@H](O)[C@]3(C)[C@@H](C5=CC(=O)OC5)CC[C@]43O)C2)C[C@H](O)[C@@H]1O[C@H]1C[C@H](O)[C@H](O[C@H]2C[C@H](O)[C@@H](O)[C@@H](C)O2)[C@H](C)O1` (stereo in doubt), which Potency is on record?
A: The Potency was 0.444 µM (active).

Q: With `NC(N)=NC(=O)Cc1c(Cl)cccc1Cl` as the compound, how does the Potency read?
A: Its Potency is “inactive”.

Q: Which Potency does the source give for `Cc1cc(O)cc(C)c1Cl` here?
A: The Potency was “inactive”.

Q: Which Potency does the source give for `Cc1c(C(C)C)c(=O)n(-c2ccccc2)n1C` here?
A: The Potency was “inactive”.

Q: For `O=C(O)CCc1nc2ccccc2[nH]1`, which Potency is on record?
A: Its Potency is “inactive”.

Q: With `CC(=O)N(CC(O)CO)c1c(I)c(C(=O)NCCO)c(I)c(C(=O)NCC(O)CO)c1I` (stereo not drawn) as the compound, how does the Potency read?
A: Its Potency is “inactive”.

Q: With `C1COC(NC(C2CC2)C2CC2)=N1` as the compound, how does the Potency read?
A: The Potency was “inactive”.

Q: Which Potency does the source give for `CCOC(=O)C1=C[C@@H](OC(CC)CC)[C@H](NC(C)=O)[C@@H](N)C1` here?
A: Its Potency is “inactive”.

Q: With `CC(=O)OCC(=O)[C@H]1CC[C@H]2[C@@H]3CCC4=CC(=O)CC[C@]4(C)[C@H]3CC[C@]12C` as the compound, how does the Potency read?
A: The Potency was “inactive”.

Q: Which Potency does the source give for `CC(=O)Nc1c(I)c(NC(C)=O)c(I)c(C(=O)O)c1I` here?
A: Its Potency is “inactive”.

Q: Which Potency does the source give for `NC(=O)c1ccc([N+](=O)[O-])cc1Cl` here?
A: The Potency was “inactive”.

Q: With `CC(=O)[C@@]1(O)CC[C@H]2[C@@H]3C[C@H](C)C4=CC(=O)C=C[C@]4(C)[C@@]3(F)[C@@H](O)C[C@@]21C` as the compound, how does the Potency read?
A: The Potency was “inactive”.

Q: With `CCCCCC(C)N` (stereo not drawn) as the compound, how does the Potency read?
A: The Potency was “inactive”.

Q: With `CCOc1ccccc1OCC1CNCCO1` (stereo not drawn) as the compound, how does the Potency read?
A: Its Potency is “inactive”.

Q: With `CC(C)CCOC(=O)c1ccc(N(C)C)cc1` as the compound, how does the Potency read?
A: The Potency was “inactive”.

Q: Which Potency does the source give for `CN(C)[C@@H]1C(=O)C(C(N)=O)=C(O)[C@@]2(O)C(=O)C3=C(O)c4c(O)cccc4C[C@H]3C[C@@H]12` here?
A: Its Potency is “inactive”.

Q: With `C=CCc1ccc(O)c(OC)c1` as the compound, how does the Potency read?
A: The Potency was “inactive”.

Q: For `NCC(=O)CCC(=O)O`, which Potency is on record?
A: The Potency was “inactive”.

Q: Which activity change, negative = inhibition does the source give for `CCCCCCCCCCOc1cc2c(=O)c(C(=O)OCC)c[nH]c2cc1OCC` here?
A: Its activity change, negative = inhibition is 13.4% [at 5.82 µM] (inactive).

Q: For `NS(=O)(=O)c1ccc(C(=O)O)cc1`, which Potency is on record?
A: The Potency was “inactive”.

Q: Which Potency does the source give for `O=C(O)Cc1cccc2ccccc12` here?
A: The Potency was “inactive”.

Q: For `O=C(O)[C@@H]1[C@H]2C[C@H]3c4[nH]c5ccccc5c4CCN3C[C@@H]2CC[C@@H]1O`, which Potency is on record?
A: The Potency was “inactive”.

Q: With `CC[C@]12CCCN3CCc4c(n(c5ccccc45)[C@@](O)(C(=O)OC)C1)[C@@H]32` as the compound, how does the Potency read?
A: Its Potency is “inactive”.

Q: For `CCCCCCCCCCCCCCCC(=O)O`, which Potency is on record?
A: The Potency was “inactive”.

Q: With `O=C(O)Cc1cn(-c2ccccc2)nc1-c1ccc(Cl)cc1` as the compound, how does the Potency read?
A: The Potency was “inactive”.

Q: For `COC(=O)C1=C(C)NC(C)=C(C(=O)OCC(C)=O)C1c1ccccc1[N+](=O)[O-]` (stereo not drawn), which Potency is on record?
A: Its Potency is “inactive”.

Q: Which Potency does the source give for `CO/N=C(/C(=O)N[C@@H]1C(=O)N2C(C(=O)[O-])=C(C[n+]3ccn4ncccc43)CS[C@H]12)c1nsc(N)n1` here?
A: Its Potency is “inactive”.

Q: For `O=C1CC[C@H](C(=O)N2CCCCC2)N1`, which Potency is on record?
A: Its Potency is “inactive”.

Q: Which Potency does the source give for `NC/C=C/C(=O)O` here?
A: Its Potency is “inactive”.

Q: Which Potency does the source give for `O=C(O)c1cc(O)c(O)c(O)c1` here?
A: The Potency was “inactive”.

Q: With `CCOc1cc(CC(=O)N[C@@H](CC(C)C)c2ccccc2N2CCCCC2)ccc1C(=O)O` as the compound, how does the Potency read?
A: Its Potency is “inactive”.

Q: Which Potency does the source give for `Nc1ccc(C(=O)OCC(O)CO)cc1` (stereo not drawn) here?
A: Its Potency is “inactive”.
